This note sets out measurements from PubChem BioAssay (NCI).

The panel holds about 83,000 compounds, 20% with a hit somewhere; the sample as a whole holds those more often.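 Activity criterion: percent growth below 10, measured after cells in 96-well plates were exposed to a single compound concentration for 48 hours.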 Values without a mark were called inactive. Activity calls are given as the source filed them.

Common to all, as to assay: NCI-60 one-dose screen, 48 h (100 = growth as untreated, 0 = no growth, -100 = all killed)
Holding throughout (conditions): 10 µM

In assay [1] the test system is DU-145 prostate.
The test system of assay [2] is K-562 leukemia.
The test system of assay [3] is MALME-3M melanoma.
Assay [4] concerns MDA-MB-231 breast.
The test system of assay [5] is RXF 393 renal.
Assay [6] relates to SF-268 CNS.
Assay [7] deals with SF-295 CNS.
In assay [8] the test system is SF-539 CNS.
Assay [9] relates to UACC-257 melanoma.
For assay [10], the system named is M14 melanoma.

On to `COc1cc2c(c(OC)c1OC)C(=O)CC(c1cccc(NC(=O)c3cccc(N)c3)c1)O2` (stereo not given), for which the growth in [1] was 83%; in assay [2], 47.5%; in assay [3], 78.8%; in assay [4], 68.3%; in assay [5], 100%; in [6] it was 81.7%. Also, the growth in assay [7] is 92.8%; in [8], 95.3%; in [9], 93.4%; in assay [10] it was 96.5%.

With `O=C(Nc1nc2ccc([N+](=O)[O-])cc2s1)Nc1cc(Cl)ccc1I`, the growth in [1] is 17.3%; in assay [2], -5.74% (active); in assay [3] it was -41% (active); in assay [4], -37% (active); in assay [5], -44.8% (active); in [6] it was 1.99% (active). The growth in assay [7] was -71% (active); in [8], -74.3% (active); in assay [9] it was -36.5% (active); in assay [10], -52.7% (active).

As to `CC(C)(C)Nc1nc2cc(Cl)c(Cl)cc2nc1S(C)(=O)=O`, the growth is 57.2% in [1]; -5.97% (active) in assay [2]; -78.5% (active) in assay [3]; 26.7% in assay [4]; 6.24% (active) in [5]; 73.7% in [6]. The growth is 91.1% in assay [7], 47.3% in [8], 70.6% in [9] and 5.68% (active) in assay [10].

Turning to `CO[C@@H]1CSSC1Cn1nc(-c2ccc(Oc3ccccc3)cc2)c2c(N)ncnc21` (stereo not given in full), the growth in assay [1] was 49.8%; in assay [2], 4.87% (active); in assay [3] it was 8.55% (active); in assay [4], 52.1%; in assay [5] it was 28.8%; in assay [6], 39.5%. Moreover, the growth in [7] is 47.8%; in assay [8], 44.1%; in [9], 10.9%; in [10], -90.6% (active).

Turning to `CN1C(=O)/C(=C/c2ccc3ncsc3c2)NC1=NC12CC3CC(CC(O)(C3)C1)C2`, the growth was 12.2% in assay [1]; 11.9% in assay [2]; -15% (active) in [3]; 0.441% (active) in assay [4]; -22.7% (active) in assay [5]; 24.5% in [6]. Further, the growth is 14.1% in assay [7], -32.1% (active) in assay [8], -17% (active) in assay [9] and 36.9% in assay [10].

For `O=C1NC(=NC23CC4CC(CC(C4)C2)C3)N/C1=C\c1ccc2ncoc2c1`, the growth in assay [1] was 7.99% (active); in [2] it was 12.1%; in assay [3] it was -24.3% (active); in assay [4] it was -1.98% (active); in [5] it was -52.5% (active); in [6], 9.72% (active). Moreover, the growth is 11.2% in assay [7], -49.2% (active) in assay [8], 4.63% (active) in assay [9] and 29.4% in assay [10].

For `CCOC(=O)C1NN(c2ccc(S(N)(=O)=O)cc2)c2nc3nc(-c4cccs4)cc(-c4cccs4)c3c(=O)n21` (stereo not given), the growth was 91.6% in assay [1]; 83.3% in assay [2]; 86.1% in assay [3]; 88.8% in assay [4]; 51.6% in assay [5]; 75% in assay [6]. For the same molecule, the growth in assay [7] is 78.5%; in assay [8], 63.1%; in assay [9], 109%; in assay [10] it was 74%.

In the case of `Nc1cccnc1/C=N/NC(=S)NCCNC(=O)c1ccc(-n2nc(-c3ccccc3O)nc2-c2ccccc2O)cc1`, the growth is 27.9% in assay [1]; 7.44% (active) in assay [2]; 14.3% in [3]; 19.8% in assay [4]; -10.6% (active) in [5]; 32.8% in assay [6]. In addition, the growth was -6.19% (active) in assay [7], -23.2% (active) in assay [8], 7.34% (active) in assay [9] and -39% (active) in [10].

Regarding `COc1cc(OC(F)(F)F)ccc1C(=O)Nc1sc2c(c1C#N)CCC(=O)C2`, the growth in assay [1] is 103%; in assay [2], 11%; in assay [3], 85%; in [4] it was 66.7%; in [5], 22.8%; in assay [6], 96.6%. Further, the growth was 60.7% in assay [7], 8.76% (active) in assay [8], 98% in assay [9] and 64.4% in assay [10].

For the molecule `CCN1CCN(Cc2ccc(NC(=O)c3cccc(-n4cc(-c5ccc(NC(C)=O)nc5)nn4)c3)cc2C(F)(F)F)CC1`, the growth in [1] was 104%; in [2], -28.4% (active); in [3], 53.1%; in assay [4], 75.8%; in [5], 102%; in [6], 123%. The growth was 93.1% in assay [7], 73.1% in assay [8], 87% in assay [9] and 78.3% in assay [10].

Turning to `C=C(c1ccc(OC)c(N)c1)c1cc(C)nc2ccccc12`, the growth in assay [1] was 14.9%; in assay [2], 11.3%; in [3], 49.9%; in [4] it was 10.5%; in [5], 51.4%; in assay [6], 24.3%. For the same molecule, the growth is 6.83% (active) in [7], -34.2% (active) in assay [8], 63.3% in assay [9] and 16% in [10].

Take `Cc1ccc([N+](=O)[O-])c(C(=O)Nc2ccc(-c3ccc4c(c3)NC(=O)/C4=C\c3ccc[nH]3)cc2)c1`: the growth in [1] is 10.5%; in assay [2] it was 28%; in assay [3] it was 55.5%; in [4] it was 55.1%; in [5] it was 87.4%; in [6], 14.2%. The growth in assay [7] is -65.3% (active); in assay [8], 73.7%; in assay [9], 81.4%; in assay [10] it was 34.2%.

Regarding `COc1cc(NC(=O)c2cc(-c3ccc(F)cc3F)ccc2O)cc(OC)c1OC`, the growth was 34.3% in [1]; 14% in [2]; 17.4% in assay [3]; 47.5% in assay [4]; 75.9% in assay [5]; 25.9% in assay [6]. Also, the growth was 65.5% in [7], 50.8% in assay [8], 55.3% in [9] and 55.8% in assay [10].

Regarding `COc1cccc(/C=C2\N=C(C)N(CCc3ccc(S(N)(=O)=O)cc3)C2=O)c1`, the growth in assay [1] is 112%; in assay [2], 99.9%; in [3], 98.2%; in [4], 104%; in assay [5], 121%; in assay [6], 101%. For the same molecule, the growth in [7] was 105%; in [8], 99.8%; in assay [9], 101%; in assay [10] it was 100%.

With `N#Cc1c(NC(=O)c2ccc(C(F)(F)F)cc2C(F)(F)F)sc2c1CCC(=O)C2`, the growth in assay [1] was 23.9%; in [2], 2.16% (active); in assay [3], -86.8% (active); in assay [4], -74.4% (active); in assay [5], -59% (active); in [6] it was 27.1%. Also, the growth was -21.7% (active) in assay [7], -80.2% (active) in assay [8], -64.8% (active) in [9] and -50.3% (active) in assay [10].

With `COc1ccccc1[C@H]1C(C(=O)c2ccc(Cl)cc2)C2(N[C@@H]1c1ccccc1)C(=O)Nc1ccc(Cl)cc12` (stereo not given in full), the growth in assay [1] was 10.5%; in [2], 1.21% (active); in assay [3], -24.8% (active); in assay [4] it was 4.86% (active); in [5] it was -29.4% (active); in [6], 26.3%. In addition, the growth in assay [7] is 2.46% (active); in assay [8] it was -16.6% (active); in [9] it was 22.4%; in assay [10] it was 28.4%.

`C/C(=C\CSc1ccccc1C(=O)O)CCCC(C)CCCC(C)CCCC(C)C` (stereo not given): the growth in [1] is 67.1%; in [2], 36.2%; in assay [3], 86.4%; in [4], 75.9%; in [5], 87.8%; in assay [6], 51.5%. The growth in assay [7] was 40.6%; in [8], 61.1%; in assay [9], 80.7%; in assay [10], 60%.

Take `Cc1ccc(CSc2nc(-c3ccc(F)cc3)c(C#N)c(=O)[nH]2)cc1`: the growth is 101% in assay [1]; 91.1% in assay [2]; 117% in assay [3]; 104% in assay [4]; 95.1% in assay [5]; 101% in assay [6]. Also, the growth is 95.6% in [7], 101% in assay [8], 102% in assay [9] and 116% in assay [10].

As for `O=C(c1ccccc1)n1ccc(-c2cc3cc(Br)ccc3oc2=O)n1`, the growth in assay [1] was 37.3%; in assay [2], 19.9%; in assay [3], 36.8%; in assay [4], 32%; in assay [5], 45.2%; in assay [6] it was 36.5%. Also, the growth in [7] was 24.4%; in [8] it was 10.5%; in [9] it was 2.91% (active); in [10], -4.71% (active).

As to `CC1=C2C(=C[C@@](C)(COCOCCCl)[C@@H]2O)C(=O)[C@](C)(O)C12CC2`, the growth is -11.1% (active) in assay [1]; 8.32% (active) in assay [2]; -84.9% (active) in assay [3]; -44.7% (active) in [4]; -78.4% (active) in [5]; -9.66% (active) in [6]. The growth is -30.2% (active) in [7], -65% (active) in [8], -30.3% (active) in [9] and -16% (active) in assay [10].

Regarding `O=C1NC(=NC23CC4CC(CC(C4)C2)C3)N/C1=C\c1ccc2ncccc2n1`, the growth is 2.14% (active) in assay [1]; 13.6% in assay [2]; -41.3% (active) in assay [3]; -18.5% (active) in [4]; -78.1% (active) in assay [5]; -29.8% (active) in [6]. Further, the growth in assay [7] was -27.5% (active); in assay [8], -77.7% (active); in assay [9], -4.23% (active); in [10], 14.5%.
